# Measurements published in PubChem BioAssay.
# Activity calls are given as the source filed them.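 Rule for the calls: active = inhibition above the hit cutoff set in the earlier primary screen (cut at about 27% in these data); inactive = the rest.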
# Molecular target: Protein phosphatase methylesterase 1 (Homo sapiens) (UniProt Q9Y570)
# Test: PME-1 inhibitor activity retest, confirmation, biochemical, fluorescence polarization, FP-Rh probe, triplicate (AID 2171);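 note: 0% = enzyme with DMSO and 100% = wells lacking PME-1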
# Conditions: recombinant PME-1, FP-Rh probe fluorescence polarization; at 5.9 µM; active compounds read high
# Chain of Protein phosphatase methylesterase 1 (Homo sapiens) (Q9Y570 whole entry, looked up): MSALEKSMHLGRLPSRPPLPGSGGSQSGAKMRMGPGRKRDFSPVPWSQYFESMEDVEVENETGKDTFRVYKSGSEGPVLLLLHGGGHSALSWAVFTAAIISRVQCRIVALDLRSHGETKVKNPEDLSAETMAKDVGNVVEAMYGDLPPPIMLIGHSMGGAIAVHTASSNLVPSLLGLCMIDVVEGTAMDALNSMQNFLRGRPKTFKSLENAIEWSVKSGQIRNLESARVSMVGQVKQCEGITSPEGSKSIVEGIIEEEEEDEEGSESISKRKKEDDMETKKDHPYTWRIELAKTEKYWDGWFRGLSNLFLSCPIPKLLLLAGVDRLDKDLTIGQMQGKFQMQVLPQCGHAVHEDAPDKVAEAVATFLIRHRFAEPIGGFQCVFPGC
row,SMILES,inhibition
1,COc1cccc(CNC(=O)CCCc2cn(C)c3ccccc23)c1,6.78% (inactive)
2,COc1cccc(NC(=O)Nc2nnc(N3CCCCC3C)s2)c1 (stereo not given),50.6% (active)
3,COc1ccc2cc3c(N)c(C(=O)NCc4ccco4)sc3nc2c1,39.8% (active)
4,O=C(O)c1cccc(-n2c(/C=C/c3ccc([N+](=O)[O-])cc3)nc3ccccc3c2=O)c1,24.3% (inactive)
5,CCC(=O)NC(c1cccs1)c1cc([N+](=O)[O-])c2cccnc2c1O (stereo not given),25.9% (inactive)
6,CCOC(=O)Cc1csc(NC(=O)c2sc3nc4c(C)cc(C)cc4cc3c2N)n1,23.4% (inactive)
7,Cc1cc(C(=O)N/N=C/c2cccc([N+](=O)[O-])c2)c(C)n1-c1ccccc1,-3.77% (inactive)
8,Cn1c(=O)c2c(nc(CN3CCN(C(c4ccccc4)c4ccccc4)CC3)n2CCCO)n(C)c1=O,23.8% (inactive)
9,CCC(C)c1ccc(S(=O)(=O)N2CCN(C(=O)COc3ccc4c(C)cc(=O)oc4c3)CC2)cc1 (stereo not given),0.33% (inactive)
10,Cc1ccc(Cn2nnc3c(=O)[nH]c(C4CCN(S(=O)(=O)/C=C/c5ccccc5)CC4)nc32)cc1,23.8% (inactive)
11,N#CCSc1nc2c(cc1C#N)CCCCCC2,22.3% (inactive)
12,Nc1ccc2nc3c(=O)n(CCc4ccccc4)c(=O)[nH]c3nc2c1,51.2% (active)
13,Cc1noc(C)c1CSc1nc2ccccc2nc1NS(=O)(=O)c1ccc(Cl)cc1,36% (active)
14,COc1cc(/C=N/NC(=O)[C@H](Cc2c[nH]c3ccccc23)NC(=O)OCC(C)C)cc([N+](=O)[O-])c1O,35.9% (active)
15,CCOc1ccc(/C=N/Nc2cc(N3CCOCC3)nc(C)n2)c(O)c1,26.4% (active)
16,Cn1c(=O)cc2c3c(c(N4CCCCC4)ccc31)C(=O)c1ccccc1-2,24.1% (inactive)
17,N#CCC(=O)c1ccccc1Oc1ccc(Cl)cc1,13.4% (inactive)
18,Cc1ccc2[nH]c(O)c(N=NC(=O)c3ccc(NS(=O)(=O)c4cccs4)cc3)c2c1,45.9% (active)
19,Cc1ccc(-c2csc(-c3c[nH]c4ccccc34)n2)cc1,11.1% (inactive)
20,CCc1nnc(NC(=O)CSc2nc(C)c3c(c2C#N)CCCC3)s1,13.9% (inactive)

row,SMILES,inhibition
1,CCOc1ccc2nc(SCC(=O)Nc3ccc4c(c3)OCCO4)[nH]c2c1,25.3% (inactive)
2,N#CC(C#N)=NNc1ccc(S(=O)(=O)N2CCCCC2)cc1,14.8% (inactive)
3,CC(C)N=c1cc2n(-c3ccc(Cl)cc3)c3ccccc3nc-2cc1Nc1ccc(Cl)cc1,17.7% (inactive)
4,COc1ccc(-c2csc(NC(=O)Nc3ccccc3)n2)cc1,25.6% (inactive)
5,CCn1c(CSc2nnc3ccccn23)nc2cc(C(=O)O)ccc21,59% (active)
6,O=C(OCCOCCN=C1NS(=O)(=O)c2ccccc21)c1ccccc1Br,5.54% (inactive)
7,CCCCOC(=O)c1ccc(NC(=O)Nc2ccc(OC)c(OC)c2)cc1,14.7% (inactive)
8,N#Cc1c(N)nc2c3c(sc(=N)c2c1N)NC(=O)CC3c1ccccc1 (stereo not given),29% (active)
9,Cc1c(C(=O)OC/C(O)=C(\C#N)c2nc3ccccc3[nH]2)oc2ccccc12,-5.29% (inactive)
10,CCC(=O)Oc1ccc(C/C(=N\O)c2ccc(O)cc2O)o1,43% (active)
11,C/C(=C\c1ccc2c(c1)OCO2)C1Nc2cccc3cccc(c23)N1,28.5% (active)
12,C/C(=N/Nc1nc(-c2ccccc2F)nc2ccccc12)c1ccccc1O,3.91% (inactive)
13,N#Cc1ccccc1Cn1c(=O)n(-c2ccc(CC(=O)NCc3ccco3)cc2)c(=O)c2sccc21,38.4% (active)
14,CCOc1ccc(NC(=O)Nc2ccc3c(c2)N(C)C(=O)CS3)cc1,14.8% (inactive)
15,O=C(O)CCNc1ccc(NCCC(=O)O)c2c1C(=O)c1ccccc1C2=O,16.7% (inactive)
16,Cc1cc(O)c(NC(=S)NC(=O)c2ccc(-c3ccc(Cl)cc3)o2)cc1C,42.2% (active)
17,Cc1ccc2nsnc2c1NS(=O)(=O)c1c(C)ccc2nsnc12,22.3% (inactive)
18,Cc1cc(O)ccc1N=Cc1c(C(F)(F)F)[nH][nH]c1=O,12.2% (inactive)
19,COc1ccc(Nc2cnn(-c3nc4ccccc4s3)c(=O)c2Cl)cc1,37.3% (active)
20,C=CCN=c1scc(-c2ccco2)n1/N=C/c1ccc(O)c(O)c1O,-17.6% (inactive)
